Among all 310,000 compounds or so, about 14,000 (4.5%) showed an effect of 50% or more. Effects have a minus sign here. The entries come from a sample that favours strong results as a whole.
target: human ether-à-go-go-related gene (hERG) potassium channel (human, UniProt Q12809); assay: primary screen, population patch clamp on CHO cells stably expressing hERG; higher = less effect of the substance
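Note: peak tail current of the secondary pulse compared with the same well before compound.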

human ether-à-go-go-related gene (hERG) potassium channel, sequence (Q12809 whole entry, looked up): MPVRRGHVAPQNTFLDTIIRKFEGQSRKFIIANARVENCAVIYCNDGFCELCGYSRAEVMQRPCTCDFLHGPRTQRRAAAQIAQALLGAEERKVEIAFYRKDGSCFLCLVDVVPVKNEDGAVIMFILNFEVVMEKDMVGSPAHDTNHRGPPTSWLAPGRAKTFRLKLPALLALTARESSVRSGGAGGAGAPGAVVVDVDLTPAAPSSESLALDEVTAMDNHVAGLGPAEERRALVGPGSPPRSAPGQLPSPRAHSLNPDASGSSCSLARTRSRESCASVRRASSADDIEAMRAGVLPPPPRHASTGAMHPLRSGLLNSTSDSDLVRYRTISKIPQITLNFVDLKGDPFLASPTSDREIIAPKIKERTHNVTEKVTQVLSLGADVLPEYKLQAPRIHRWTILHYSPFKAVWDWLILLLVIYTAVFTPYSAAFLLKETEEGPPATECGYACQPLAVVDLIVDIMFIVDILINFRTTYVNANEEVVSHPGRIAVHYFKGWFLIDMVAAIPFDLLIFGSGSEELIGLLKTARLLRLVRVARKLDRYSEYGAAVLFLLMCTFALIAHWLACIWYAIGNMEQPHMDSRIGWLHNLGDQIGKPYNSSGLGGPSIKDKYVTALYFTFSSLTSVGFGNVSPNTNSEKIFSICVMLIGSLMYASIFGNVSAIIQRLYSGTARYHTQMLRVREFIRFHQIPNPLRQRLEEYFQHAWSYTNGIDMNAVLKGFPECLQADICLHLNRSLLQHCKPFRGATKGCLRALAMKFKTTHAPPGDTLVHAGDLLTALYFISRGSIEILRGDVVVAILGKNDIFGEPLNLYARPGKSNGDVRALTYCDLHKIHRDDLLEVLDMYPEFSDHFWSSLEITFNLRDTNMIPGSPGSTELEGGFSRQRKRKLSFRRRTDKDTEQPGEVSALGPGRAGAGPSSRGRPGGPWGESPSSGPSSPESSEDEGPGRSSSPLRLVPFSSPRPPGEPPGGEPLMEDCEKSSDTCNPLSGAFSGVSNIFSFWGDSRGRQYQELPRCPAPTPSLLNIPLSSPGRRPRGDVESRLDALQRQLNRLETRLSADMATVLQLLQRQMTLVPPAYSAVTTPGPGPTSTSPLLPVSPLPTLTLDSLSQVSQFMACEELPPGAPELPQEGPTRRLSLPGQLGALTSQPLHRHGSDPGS

First: COC(=O)[C@@]1(Cc2ccc(OC)cc2)[C@H]2c3cc(C(=O)N(C)C)n(CCSCCO)c3C[C@H]2CN1C(=O)c1ccccc1
Second: COc1ccc(C(NC(=O)C2C3C=CC(C3)C2C(=O)O)c2ccccc2)cc1 (centres unmarked)
The “hERG current change (%, negative = inhibition) at 10uM” value of the first is lower: -18.4% for the first, -4.58% for the second.

Going from COC(=O)Nc1ccc(S(=O)(=O)N2CCCCC2)cc1 to Cc1ccc(S(=O)(=O)N2CCCCC2)cc1NC(=O)CSc1nnc(N)s1, the “hERG current change (%, negative = inhibition) at 10uM” value falls from -4.21% to -20.2%.

Going from Cn1nccc1C(=O)N/N=C/c1cccnc1 to COc1cccc(Nc2ncccc2C(=O)O)c1, the “hERG current change (%, negative = inhibition) at 10uM” value rises from -14.8% to 9.1%.

First: COCCNC(=O)CN1C(=O)COc2ccc(Cl)cc21
Second: COc1ccc(Br)cc1/C=N/N1C(=O)CSC1=S
The “hERG current change (%, negative = inhibition) at 10uM” value of the first is higher: 21.8% for the first, 17.3% for the second.

First: Cc1nn(-c2ccccc2)c(C)c1NC(=O)COC(=O)CCCOc1ccccc1
Second: O=C(CCc1ccccc1)NCc1ccccc1
The “hERG current change (%, negative = inhibition) at 10uM” value of the first is higher: 6.69% for the first, -8.04% for the second.

Compared with CCOC(=O)c1c[nH]c2ccc3ccccc3c2c1=O, CCOc1ccc(C(=O)Nc2ccccc2C(=O)O)cc1 is lower in “hERG current change (%, negative = inhibition) at 10uM” value: 13% for the first, 8.2% for the second.

Compared with COc1cc(C2C(C#N)=C(N)N(c3cccnc3)C3=C2C(=O)CCC3)ccc1O (centres unmarked), Cc1ccc(N2CCN(S(=O)(=O)c3ccc4oc(=O)ccc4c3)CC2)cc1Cl is higher in “hERG current change (%, negative = inhibition) at 10uM” value: -12% for the first, 3.42% for the second.

Compared with CC1CC(C)CN(S(=O)(=O)c2ccc3oc(=O)ccc3c2)C1 (centres unmarked), CC1CCCN(S(=O)(=O)c2ccc3oc(=O)ccc3c2)C1 (centres unmarked) is higher in “hERG current change (%, negative = inhibition) at 10uM” value: -59.5% for the first, -19.4% for the second.

First: O=c1ccc2cc(S(=O)(=O)N3CCN(c4ccccc4)CC3)ccc2o1
Second: O=c1ccc2cc(S(=O)(=O)N3CCN(c4ccc(Cl)cc4)CC3)ccc2o1
The “hERG current change (%, negative = inhibition) at 10uM” value of the first is higher: -0.646% for the first, -52.8% for the second.

First: O=c1ccc2cc(S(=O)(=O)N3CCOCC3)ccc2o1
Second: Cc1cc(C)c(S(=O)(=O)N2CCN(c3ccccc3)CC2)c(C)c1
The “hERG current change (%, negative = inhibition) at 10uM” value of the first is lower: 4.83% for the first, 16.5% for the second.

Compared with O=C(Cn1cc([N+](=O)[O-])cn1)N1CCN(c2ccccc2)CC1, C[C@H](NC(=O)c1ccccc1Cl)C(=O)OCC(=O)N1CCN(c2ccccc2)CC1 is lower in “hERG current change (%, negative = inhibition) at 10uM” value: 7.25% for the first, -9.59% for the second.

Compared with O=C(CN1CCCc2ccccc21)N/N=C/c1ccc(O)cc1O, Cc1cccc(N2CCN(C(=O)CNC(=O)c3ccccc3)CC2)c1C is lower in “hERG current change (%, negative = inhibition) at 10uM” value: -29.1% for the first, -30.6% for the second.

Compared with O=C(NC(CC(=O)N1CCN(c2ccccc2O)CC1)c1ccccc1)c1ccccc1Cl (centres unmarked), O=C(NC(CC(=O)N1CCN(c2ccccc2)CC1)c1ccccc1)c1ccccc1Cl (centres unmarked) is higher in “hERG current change (%, negative = inhibition) at 10uM” value: -70.6% for the first, -46.8% for the second.

Going from Cc1cccc(N2CCN(C(=O)CC(NC(=O)c3ccccc3Cl)c3ccccc3)CC2)c1C (centres unmarked) to O=C(NC(CC(=O)N1CCN(c2ccc([N+](=O)[O-])cc2)CC1)c1ccccc1)c1ccccc1Cl (centres unmarked), the “hERG current change (%, negative = inhibition) at 10uM” value falls from -59.9% to -85.3%.

Going from Cc1cccc(N2CCN(C(=O)c3ccccc3SCC(=O)N3CCCC3)CC2)c1C to Cc1cccc(-n2c(SCC(N)=O)nnc2-c2ccccn2)c1C, the “hERG current change (%, negative = inhibition) at 10uM” value rises from -34.7% to 1.28%.

Going from CC1CCN(C(=O)CC(NC(=O)c2ccccc2Cl)c2ccccc2)CC1 (centres unmarked) to O=C(NC(CC(=O)N1CCCC(C(F)(F)F)C1)c1ccccc1)c1ccccc1Cl (centres unmarked), the “hERG current change (%, negative = inhibition) at 10uM” value rises from -15.7% to -8.81%.

Going from C/C(=N\Nc1ccc([N+](=O)[O-])cc1)c1ccc(O)cc1 to Cn1c(SCc2ccc([N+](=O)[O-])cc2)nc2c(c1=O)SCC2, the “hERG current change (%, negative = inhibition) at 10uM” value falls from -1.55% to -67.5%.

Going from CNC(=S)N(CCO)Cc1cc2cc3c(cc2[nH]c1=O)OCO3 to Cn1c(SCC(=O)Nc2ccc(F)cc2)nc2c(c1=O)SCC2, the “hERG current change (%, negative = inhibition) at 10uM” value falls from 24% to -6.44%.

First: CCc1ccc(C(=O)NC(CC(C)C)C(=O)O)cc1 (centres unmarked)
Second: CCN(CC)C(=O)CSc1nc2ccsc2c(=O)n1CCCC(=O)NCCc1ccc(S(N)(=O)=O)cc1
The “hERG current change (%, negative = inhibition) at 10uM” value of the first is lower: -2.4% for the first, 24.7% for the second.

Compared with Cc1cc(/C=C2\C(=O)NC(=O)N(Cc3ccco3)C2=O)c(C)n1-c1ccc(C(=O)O)cc1, Cc1ccc(NC(=O)c2ccccc2N2C(=O)C3C4C=CC(C5CC45)C3C2=O)cc1C (centres unmarked) is lower in “hERG current change (%, negative = inhibition) at 10uM” value: 12.2% for the first, 2.91% for the second.

First: Cn1c(SCC(=O)Nc2ccccc2C(F)(F)F)nc2c(c1=O)SCC2
Second: Cn1c(SCC(=O)Nc2ccccc2F)nc2c(c1=O)SCC2
The “hERG current change (%, negative = inhibition) at 10uM” value of the first is lower: -57% for the first, -9.41% for the second.

First: Cn1c(SCc2cccc([N+](=O)[O-])c2)nc2c(c1=O)SCC2
Second: Cn1c(SCc2ccc(Br)cc2)nc2c(c1=O)SCC2
The “hERG current change (%, negative = inhibition) at 10uM” value of the first is lower: -36.6% for the first, -18.6% for the second.

From PMC4336329 (PLoS ONE, 2015)
